Measurements as given in PubChem BioAssay AID1159580 (chemical genetic matrix, 2015).
Values joined by “and” are separate entries in the source; they are usually repeats but may differ in a detail not shown here. Identical values can stand only once. Hit rate of the full screen: of about 5,500 compounds, about 2,000 (36%) were called active. Another 18% or so got no clear call; they are omitted. No stated cut-off is given here; in the data, active means normalized growth mostly below about 0.91 (no sharp cut-off); inconclusive means no clear call, values can overlap the other calls; inactive means mostly above about 0.92. Some of the results follow.

Assay: chemical genetic growth profiling, strain panel (AID 1159580);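 further: tested at 20 µM; growth read once vehicle control cultures reached saturation at 30 °C; 1 = growth at the plate median or of vehicle wells; lower values mean less growth of the strain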
Conditions: S. cerevisiae deletion strains, growth OD

Measured: normalized growth

NC(N)=Nc1nc(CSCCC(N)=NS(N)(=O)=O)cs1
inactive: locus YAL013W, strain DEP1, active compounds read low 1 | locus YAL021C, strain ccr4, active compounds read low 0.996 | locus YAL026C, strain drs2, active compounds read low 0.995 | locus YAL030W, strain snc1, active compounds read low 0.982 | locus YAL040C, strain CLN3, active compounds read low 0.997 | locus YBL061C, strain skt5, active compounds read low 0.978 | locus YBR009C, strain hhf1, active compounds read low 1.01 | locus YBR021W, strain FUR4, active compounds read low 0.996 | locus YBR023C, strain chs3, active compounds read low 0.997 | locus YBR171W, strain sec66, active compounds read low 0.958 | locus YBR229C, strain ROT2, active compounds read low 1 | locus YBR231C, strain swc5, active compounds read low 0.959 | locus YBR279W, strain paf1, active compounds read low 0.997 | locus YCL011C, strain gbp2, active compounds read low 0.993 | locus YCL016C, strain dcc1, active compounds read low 0.992 | locus YCL029C, strain bik1, active compounds read low 1.02 | locus YCL061C, strain MRC1 (second series), active compounds read low 1.01 | locus YCL069W, strain vba3, active compounds read low 0.991 | locus YCR088W, strain abp1, active compounds read low 0.978 | locus YDL005C, strain med2, active compounds read low 0.974 | locus YDL035C, strain GPR1, active compounds read low 1 | locus YDL040C, strain nat1, active compounds read low 0.969 | locus YDL074C, strain BRE1, active compounds read low 1.03 | locus YDL101C, strain DUN1, active compounds read low 1.01 | locus YDL134C, strain PPH21, active compounds read low 1.01 | locus YDL185W, strain tfp1, active compounds read low 1.01 | locus YDL192W, strain arf1, active compounds read low 1.01 | locus YDR001C, strain nth1, active compounds read low 0.972 | locus YDR069C, strain doa4, active compounds read low 0.968 | locus YDR101C, strain arx1, active compounds read low 1.01 | locus YDR137W, strain rgp1, active compounds read low 1 | locus YDR150W, strain NUM1, active compounds read low 0.996 | locus YDR159W, strain sac3, active compounds read low 0.986 | locus YDR162C, strain NBP2, active compounds read low 1.01 | locus YDR195W, strain ref2 0.969 | locus YDR297W, strain sur2, active compounds read low 0.997 | locus YDR318W, strain mcm21, active compounds read low 1.02 | locus YDR334W, strain swr1, active compounds read low 0.967 | locus YDR335W, strain msn5, active compounds read low 0.968 | locus YDR363W, strain ESC2, active compounds read low 0.999 | locus YDR388W, active compounds read low 1.01 | locus YDR392W, strain spt3, active compounds read low 1.02 | locus YDR502C, strain sam2, active compounds read low 1 | locus YEL003W, strain gim4, active compounds read low 0.983 | locus YEL037C, strain rad23, active compounds read low 0.975 | locus YEL061C, strain CIN8 (second series), active compounds read low 0.992 | locus YEL061C, strain CIN8, active compounds read low 1.01 | locus YER002W, strain NOP16, active compounds read low 1 | locus YER015W, strain faa2, active compounds read low 0.986 | locus YER016W, strain bim1, active compounds read low 1.01 | locus YER110C, active compounds read low 1.01 | locus YER111C, strain swi4, active compounds read low 0.991 | locus YER155C, strain BEM2 (second series), active compounds read low 0.988 | locus YER155C, strain BEM2, active compounds read low 1 | locus YER167W, strain BCK2, active compounds read low 1.01 | locus YFR010W, strain ubp6, active compounds read low 1 | locus YGL078C, strain dbp3, active compounds read low 1 | locus YGL086W, strain mad1, active compounds read low 0.996 | locus YGL167C, strain pmr1, active compounds read low 0.961 | locus YGL173C, strain kem1, active compounds read low 0.976 | locus YGL227W, strain vid30, active compounds read low 0.964 | locus YGL240W, strain doc1, active compounds read low 0.973 | locus YGL248W, strain PDE1, active compounds read low 0.985 | locus YGL253W, strain hxk2, active compounds read low 0.991 | locus YGR078C, strain PAC10, active compounds read low 1.03 | locus YGR229C, strain SMI1, active compounds read low 0.989 and 0.992 | locus YGR252W, strain gcn5, active compounds read low 0.993 | locus YHR013C, strain ard1, active compounds read low 1.01 | locus YHR027C, strain rpn1, active compounds read low 0.993 | locus YHR030C, strain SLT2, active compounds read low 1.01 and 0.989 | locus YHR079C, strain IRE1 (second series), active compounds read low 1.01 | locus YHR079C, strain IRE1, active compounds read low 0.972 | locus YHR094C, strain hxt1, active compounds read low 1.01 | locus YHR129C, strain ARP1, active compounds read low 1.01 | locus YHR142W, strain chs7, active compounds read low 0.959 | locus YHR200W, strain rpn10, active compounds read low 1.01 | locus YIL066C, strain RNR3, active compounds read low 1.01 | locus YIL073C, strain SPO22, active compounds read low 1.04 | locus YIL125W, strain kgd1, active compounds read low 1 | locus YIR030C, strain dcg1, active compounds read low 1.01 | locus YJL092W, strain hpr5, active compounds read low 0.987 | locus YJL095W, strain BCK1 (second series), active compounds read low 0.993 | locus YJL095W, strain BCK1, active compounds read low 1.04 and 0.984 | locus YJL115W, strain asf1, active compounds read low 0.983 | locus YJL129C, strain trk1, active compounds read low 0.944 | locus YJL134W, strain LCB3, active compounds read low 1 | locus YJL154C, strain vps35, active compounds read low 0.983 | locus YJL164C, strain tpk1, active compounds read low 1.01 | locus YJL166W, strain qcr8, active compounds read low 0.981 | locus YJL168C, strain set2, active compounds read low 1.01 | locus YJL187C, strain SWE1 (second series), active compounds read low 1.02 | locus YJL187C, strain SWE1, active compounds read low 0.984 | locus YJR043C, strain POL32, active compounds read low 1.01 | locus YJR066W, strain TOR1, active compounds read low 0.921 | locus YJR075W, strain HOC1, active compounds read low 1.01
